{"source": "PubChem BioAssay (NCATS)", "note": "Results filed as inconclusive are left out. Calls of active or inactive are those of the source. The call rests on the fitted dose curve; in most records, active means well fitted cell-killing curve with a large enough effect; inconclusive means small, poorly fitted or top-dose-only effect, or effect the other way; inactive means no such curve, though single readings can be large or run the other way. Potency means the concentration at half of the fitted maximal effect.", "data": [{"test": "Quantitative High-Throughput drug screen in 47 multiple myeloma cell lines against the NCATS MIPE library collection: MOLP8_DSMZ cell viability assay (AID 1918977); further: nearly all actives have a fitted effect of over 45% in size", "details": "MOLP8 myeloma viability, CellTiter-Glo ATP luminescence, 48 h; series mostly up to 45.8 µM", "source_text": "PI: Beverly A. Mock Ph.D.\nLaboratory of Cancer Biology and Genetics,\nCenter for Cancer Research, National Cancer Institute,\nNational Institute of Health, Bethesda, Maryland\nDrug resistance and disease progression are common in multiple myeloma (MM) patients, underscoring the need for new therapeutic combinations. […] We hypothesized that effective combinations would reduce MYC expression and enhance p16 activity. […] These preclinical data identify potentially useful drug combinations for evaluation in drug-resistant MM and reveal potential mechanisms of combined drug sensitivity.\nDescribed herein is the primary MIPE qHTS used to cherrypick compounds. Validated compounds were then further tested for potential synergistic activiy.\n[1] Peat TJ, Gaikwad SM, Dubois W, Gyabaah-Kessie N, Zhang S, Gorjifard S, Phyo Z, Andres M, Hughitt VK, Simpson RM, Miller MA, Girvin AT, Taylor A, Williams D, D'Antonio N, Zhang Y, Rajagopalan A, Flietner E, Wilson K, Zhang X, Shinn P, Klumpp-Thomas C, McKnight C, Itkin Z, Chen L, Kazandijian D, Zhang J, Michalowski AM, Simmons JK, Keats J, Thomas CJ, Mock BA. Drug combinations identified by high-throughput screening promote cell cycle transition and upregulate Smad pathways in myeloma. Cancer Lett. 2023 Aug 1;568:216284. doi: 10.1016/j.canlet.2023.216284. Epub 2023 Jun 24. PMID: 37356470; PMCID: PMC10408729.\nSEQUENCE No. (e.g., 1, 2, 3, etc.); […] (e.g., Cells, Incubation, Reagent, etc.); VALUE and DESCRIPTION.\n1; Cells; 5 uL; white, solid bottom 1536-well Greiner assay plate.\n2; Compounds; 23 nL; Kalypsis pin tool (Wako USA) equipped with a 1536-well pin head to transfer to the assay plates.\n3; Incubation; 48 hours; 37C incubation.\n4; Reagent;5uL; CellTiter Glo (Promega).\n5; Detector; 425V; Luminescence; Viewlux PerkinElmer.\nNOTES (numbers refer to Sequence numbers above)\n1. The cell-based screening methods employed in this study were like those previously published. Briefly, the corresponding myeloma cell lines were screened in 1,536-well plates with 500 cells, 5-uL per well for inhibition of cell viability (assessed by measuring ATP levels with CellTiterGlo).\n2. NCATS MIPE 4.0 library of approved and investigational drugs were added using the Kalypsis pin tool. Wells treated with DMSO only for 100% viability and media only for 0% viability were used as controls.\n3. The assay plates were covered and incubated for 48 hours in a 37C, 5% CO2 incubator with controlled humidity.\n4. After 48 hours, CellTilter-GloTM luminescent substrate mix (Promega) reagent was added to the assay plate and plates we incubated for 5 min at room temperature.\n5. Signal was measured as median relative luminescence units on a ViewLux (PerkinElmer) multiplate reader.\n[1] Heske CM, Davis MI, Baumgart JT, Wilson K, Gormally MV, Chen L, Zhang X, Ceribelli M, Duveau DY, Guha R, Ferrer M, Arnaldez FI, Ji J, Tran HL, Zhang Y, Mendoza A, Helman LJ, Thomas CJ. Matrix Screen Identifies Synergistic Combination of PARP Inhibitors and Nicotinamide Phosphoribosyltransferase (NAMPT) Inhibitors in Ewing Sarcoma. Clin Cancer Res. 2017 Dec 1;23(23):7301-7311. doi: 10.1158/1078-0432.CCR-17-1121. Epub 2017 Sep 12. PMID: 28899971; PMCID: PMC6636827.", "values": [{"smiles": "N#CC(c1ccnc(NCCc2cccnc2)n1)c1nc2ccccc2s1", "note": "(stereo not given)", "Potency": "inactive"}, {"smiles": "Cn1cnc(-c2cc3nccc(Oc4ccc(NC(=S)NC(=O)Cc5ccccc5)cc4F)c3s2)c1", "Potency": "inactive"}, {"smiles": "Nc1ccc(-c2ccc3ncc4ccc(=O)n(-c5cccc(C(F)(F)F)c5)c4c3c2)cn1", "Potency": "0.0059 µM (active)"}, {"smiles": "COc1ccc(-c2cc(=O)c3c(O)cc(O[C@@H]4O[C@H](CO[C@@H]5O[C@@H](C)[C@H](O)[C@@H](O)[C@@H]5O)[C@@H](O)[C@H](O)[C@@H]4O)cc3o2)cc1O", "Potency": "inactive"}, {"smiles": "Cc1c(C(=O)Nc2ccc(N3C[C@@H](C)O[C@@H](C)C3)nc2)cccc1-c1ccc(OC(F)(F)F)cc1", "Potency": "13.2 µM (active)"}, {"smiles": "CN1CC(=O)N2C(Cc3c([nH]c4ccccc34)[C@H]2c2ccc3c(c2)OCO3)C1=O", "note": "(stereo not given in full)", "Potency": "inactive"}, {"smiles": "CCn1c(-c2nonc2N)nc2cncc(CNC3CCNCC3)c21", "Potency": "14.8 µM (active)"}, {"smiles": "Clc1ccc(C2(c3ccc(-c4cn[nH]c4)cc3)CCNCC2)cc1", "Potency": "20.9 µM (active)"}, {"smiles": "O=C(Nc1ncc(SCCN2CCCC2)s1)[C@]1(c2ccc(S(=O)(=O)C3CC3)cc2)C[C@@H]1C1CCCCC1", "Potency": "16.6 µM (active)"}, {"smiles": "CN(C)CCOc1ccc(C(=C(CCCl)c2ccccc2)c2ccccc2)cc1", "Potency": "18.7 µM (active)"}, {"smiles": "CCC[C@H](N[C@@H](C)C(=O)N1[C@@H]2CCCC[C@H]2C[C@H]1C(=O)O)C(=O)OCC", "Potency": "inactive"}, {"smiles": "CC(C)=CCCC(C)=CCCC(C)=CCCC(C)=CCCC(C)=CCCC(C)=CCCC(C)=CCCC(C)=CCCC(C)=CCO", "Potency": "9.35 µM (active)"}, {"smiles": "CCC(=O)N1CCN(c2ccc(-n3c(=O)ccc4cnc5ccc(-c6cnc7ccccc7c6)cc5c43)cc2C(F)(F)F)CC1", "Potency": "0.0332 µM (active)"}, {"smiles": "NC[C@H]1O[C@H](O[C@@H]2[C@@H](O)[C@@H](O[C@H]3O[C@H](CO)[C@@H](O)[C@H](N)[C@@H]3O)[C@H](N)C[C@@H]2N)[C@H](O)[C@@H](O)[C@H]1O", "Potency": "inactive"}, {"smiles": "Oc1cc(O)cc(C=Cc2ccc(O)c(O)c2)c1", "Potency": "18.7 µM (active)"}, {"smiles": "CN1CC(=O)NC1=NC(=O)Nc1cccc(Cl)c1", "Potency": "10.5 µM (active)"}, {"smiles": "CCCCOCCOc1nc(-c2ccc(C(=O)O)c(F)c2)sc1C", "Potency": "inactive"}, {"smiles": "COC(=O)Nc1ccc(-c2nc(N3CCOCC3)c3cnn(C4CCN(C(=O)OC)CC4)c3n2)cc1", "Potency": "1.48 µM (active)"}, {"smiles": "COc1c(C)c2c(c(O)c1CC=C(C)CCC(=O)OCCN1CCOCC1)C(=O)OC2", "Potency": "2.96 µM (active)"}, {"smiles": "COc1cc(C=CC(=O)O)ccc1O", "Potency": "inactive"}, {"smiles": "COc1ccc2c(c1)c(C1=C(c3c[nH]c4ccccc34)C(=O)NC1=O)cn2CCCN(C)C", "Potency": "14.8 µM (active)"}, {"smiles": "C=CCc1cccc(C=NNC(=O)CN2CCN(Cc3ccccc3)CC2)c1O", "Potency": "6.62 µM (active)"}, {"smiles": "O=C1C(CCC(O)c2ccc(F)cc2)C(c2ccc(O)cc2)N1c1ccc(F)cc1", "note": "(stereo not given)", "Potency": "inactive"}, {"smiles": "COc1ccc(C=CC(=O)Nc2ccccc2C(=O)O)cc1OC", "Potency": "inactive"}, {"smiles": "CC[C@H](NC(=O)[C@H](C)NC)C(=O)N1C[C@@H](O)C[C@H]1Cc1c(-c2[nH]c3cc(F)ccc3c2C[C@H]2C[C@H](O)CN2C(=O)[C@H](CC)NC(=O)[C@H](C)NC)[nH]c2cc(F)ccc12", "Potency": "inactive"}, {"smiles": "O[C@@H](COc1cccc2ncccc12)CN1CCN(C2c3ccccc3[C@@H]3[C@H](c4ccccc42)C3(F)F)CC1", "note": "(stereo not given in full)", "Potency": "23.5 µM (active)"}, {"smiles": "Clc1ccc(COC(Cn2ccnc2)c2ccc(Cl)cc2Cl)c(Cl)c1", "note": "(stereo not given)", "Potency": "18.7 µM (active)"}, {"smiles": "CCOC(=O)c1c(CSc2ccccc2)n(C)c2cc(Br)c(O)c(CN(C)C)c12", "Potency": "5.9 µM (active)"}, {"smiles": "CC(C)c1onc(-c2c(Cl)cccc2Cl)c1COc1ccc(C=Cc2cccc(C(=O)O)c2)c(Cl)c1", "Potency": "inactive"}, {"smiles": "CC(=O)N1CCN(c2ccc(OCc3nn(C)c(C)c3-c3cccc4c(CCCOc5cc(C)c(Cl)c(C)c5)c(C(=O)O)n(Cc5cccnc5)c34)cc2)CC1", "Potency": "20.9 µM (active)"}, {"smiles": "COc1cc2c(cc1Cc1cccc(Cl)c1F)c(=O)c(C(=O)O)cn2[C@H](CO)C(C)C", "Potency": "13.2 µM (active)"}, {"smiles": "O=c1[nH]c(=O)n([C@H]2C[C@@H](O)[C@@H](CO)O2)cc1I", "Potency": "inactive"}, {"smiles": "O=C(Nc1cccc(Cl)c1)Nc1ncc(CCNc2ncnc3ccsc23)s1", "Potency": "3.72 µM (active)"}, {"smiles": "C#C[C@]1(O)CC[C@H]2[C@H]3CCc4cc(OC)ccc4[C@H]3CC[C@@]21C", "Potency": "inactive"}, {"smiles": "OCCn1cc(-c2ccc3c(c2)CCC3=NO)c(-c2ccncc2)n1", "Potency": "0.0662 µM (active)"}, {"smiles": "O=C(CO)N1CCC(c2[nH]nc(-c3ccc(Cl)cc3)c2-c2ccncn2)CC1", "Potency": "inactive"}, {"smiles": "c1ccc(CNc2nc(N3CCOc4ccccc43)nc3c2CCCC3)cc1", "Potency": "inactive"}, {"smiles": "COC(=O)N1CCN(Cc2cccc(NC(=O)Nc3ccc(C)nc3)c2F)CC1", "Potency": "inactive"}, {"smiles": "CC(C)CNc1ccnc(NCc2csc(-c3ccccc3)n2)n1", "Potency": "20.9 µM (active)"}, {"smiles": "CCC(c1ccc(O)cc1)C(CC)c1ccc(O)cc1", "note": "(stereo not given)", "Potency": "inactive"}]}]}
